Experimental data as given in PMC5540273 (PLoS ONE, 2017).

Assays:
Details in all cases: concentration: 1 μM, replicates: in singlicate; n = 1
MYO3A = test system: MYO3A
MYO3B = test system: MYO3B
NDR1 = test system: T1, NDR1
T1 construct: gene STK38

NDR2 = test system: NDR2
NEK10 = test system: NEK10
NEK11 = test system: NEK11
NEK1 = test system: NEK1
NEK2 = test system: NEK2
NEK3 = test system: NEK3
NEK4 = test system: NEK4
NEK5 = test system: NEK5
NEK6 = test system: NEK6
NEK7 = test system: NEK7
NEK9 = test system: NEK9
NIK = test system: T2, NIK
T2 construct: gene MAP3K14

NIM1 = test system: T3, NIM1
T3 construct: gene MGC42105

NLK = test system: NLK
OSR1 = test system: T4, OSR1
T4 construct: gene OXSR1

PAK1 = test system: PAK1
PAK2 = test system: PAK2
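Also: KINOMEscan kinase panel screen.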

Compound | %Inh (MYO3A) [%] | %Inh (MYO3B) [%] | %Inh (NDR1) [%] | %Inh (NDR2) [%] | %Inh (NEK10) [%] | %Inh (NEK11) [%] | %Inh (NEK1) [%] | %Inh (NEK2) [%] | %Inh (NEK3) [%] | %Inh (NEK4) [%] | %Inh (NEK5) [%] | %Inh (NEK6) [%] | %Inh (NEK7) [%] | %Inh (NEK9) [%] | %Inh (NIK) [%] | %Inh (NIM1) [%] | %Inh (NLK) [%] | %Inh (OSR1) [%] | %Inh (PAK1) [%] | %Inh (PAK2) [%]
Cc1ccc(NC(=O)Nc2ccccc2)cc1-c1ccc(C(=O)Nc2ccncc2)cc1 [GSK1398471] | 0 | 0 | 24 | 0 | 10 | 0 | 15 | 0 | 0 | 0 | 4 | 0 | 0 | 23 | 0 | 0 | 51 | 14 | 20 | 13
CC(C)c1cc(-c2ccc3c(N)n[nH]c3c2)nc(N)n1 [GSK2250882] | 9 | 0 | 17 | 0 | 8 | 0 | 0 | 0 | 0 | 0 | 0 | 0 | 0 | 18 | 0 | 10 | 19 | 16 | 20 | 16
COc1ccc(CSc2nnc(-c3ccc4nccn4c3)o2)cc1C(F)(F)F | 2 | 0 | 14 | 12 | 13 | 0 | 3 | 0 | 0 | 4 | 4 | 10 | 7 | 0 | 0 | 0 | 18 | 8 | 15 | 61
COc1ccc(Nc2nccc(N3CCC(NC(=O)C(C)c4ccc(Cl)cc4)C3)n2)cc1 (centres unmarked) [GSK1379735] | 0 | 7 | 0 | 0 | 7 | 0 | 0 | 13 | 0 | 10 | 32 | 0 | 6 | 2 | 12 | 13 | 14 | 0 | 16 | 38
CC[C@@H]1CO[C@H](C(=O)Nc2ccccc2)CN1c1cc(-c2ccc3c(N)n[nH]c3c2)nc(NC)n1 [GSK2376236] | 19 | 0 | 0 | 5 | 0 | 0 | 0 | 10 | 4 | 0 | 19 | 0 | 0 | 19 | 0 | 0 | 17 | 14 | 15 | 7
O=C1NC(=O)C(c2ccc(Cl)cc2)=C1Nc1ccc(O)cc1 [SB-340867] | 0 | 0 | 14 | 12 | 0 | 0 | 0 | 0 | 0 | 0 | 0 | 0 | 11 | 0 | 0 | 0 | 0 | 0 | 0 | 7
CNc1nc(-c2ccc3c(N)n[nH]c3c2)cc(N2C[C@@H](C(=O)NC3CCCCC3)OC[C@H]2C)n1 [GSK2375584] | 35 | 0 | 29 | 28 | 9 | 0 | 2 | 0 | 11 | 0 | 11 | 0 | 0 | 4 | 5 | 0 | 9 | 6 | 14 | 16
Cc1cnc(N)c(/C=C/c2cncc(C(=O)NCCc3ccc(Cl)cc3Cl)c2)c1.Cl [GSK190937] | 6 | 0 | 21 | 21 | 13 | 0 | 5 | 10 | 0 | 0 | 9 | 0 | 0 | 0 | 10 | 18 | 7 | 0 | 4 | 10
COc1ccc(Nc2nccc(N3CCC(NC(=O)C(C)c4ccc(Cl)cc4)CC3)n2)cc1 (centres unmarked) [GSK1379812] | 24 | 0 | 39 | 0 | 43 | 0 | 0 | 4 | 53 | 0 | 54 | 55 | 0 | 10 | 0 | 11 | 35 | 0 | 21 | 15
Cc1ccccc1-c1cc(-c2c[nH]nc2-c2ccccn2)ccn1 [GW680061] | 0 | 0 | 0 | 0 | 4 | 11 | 0 | 0 | 0 | 11 | 9 | 0 | 0 | 0 | 28 | 18 | 15 | 9 | 0 | 5
